Measurements reported in PubChem BioAssay (EPA / NIEHS).
Inconclusive results are not listed. Active and inactive are the calls of the source. Rule for the calls, unless noted: active = hit-call score of the fitted dose curve at least 0.9, where 1 is the maximum; inactive = score below 0.9.

Experiments:
[1] = target: Hypoxia-inducible factor 1-alpha (Homo sapiens) (UniProt Q16665); assay: ATG_HIF1a_CIS: Attagene CIS-FACTORIAL HepG2 Assay for human Hypoxia Inducible Factor 1 (HIF1A) (AID 2282951); conditions: HepG2 Attagene cis-factorial HIF1a reporter transcription; actives raise or lower the signal
How it was run: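 Endogenous-TF cis reporter readout, human HepG2 cells, 24 h incubation; mRNA detected via RT-PCR and capillary electrophoresis fluorescence; DMSO-normalised bidirectional fitting.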

[2] = target: Hepatocyte nuclear factor 6 (Homo sapiens) (UniProt Q9UBC0); assay: ATG_HNF6_CIS: Attagene CIS-FACTORIAL HepG2 Assay for human Hepatocyte Nuclear Factor 6 (HNF6) (AID 2282952); conditions: HepG2 Attagene cis-factorial HNF6 reporter transcription; actives raise or lower the signal
How it was run: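 Endogenous factor activity read in transiently transfected HepG2 via promoter-regulated reporter transcripts. RNA harvested 24 h post-dosing, reverse-transcribed, PCR-amplified, FAM-labelled, HpaI-digested and resolved by capillary electrophoresis; fitted in both directions against DMSO.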

[3] = target: Heat shock factor protein 1 (Homo sapiens) (UniProt Q00613); assay: ATG_HSE_CIS: Attagene CIS-FACTORIAL HepG2 Assay for human Heat Shock Transcription Factor 1 (HSE) (AID 2282953); conditions: HepG2 HSE cis-reporter, Attagene RNA transcription; actives raise or lower the signal
How it was run: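 Read-out: fluorescence of reporter-specific RT-PCR fragments separated by capillary electrophoresis. HepG2 carrying transfected cis-element reporter units; 24 h dosing; activity fitted in both directions relative to DMSO baseline.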

[4] = ATG_MRE_CIS: Attagene CIS-FACTORIAL HepG2 Assay for human Metal Responsive Element (MRE) (AID 2282954); conditions: HepG2 MRE cis-reporter transcription, Attagene multiplex; actives raise or lower the signal
How it was run: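 RT-PCR/capillary electrophoresis readout of reporter mRNA, 24 h post-dosing, in HepG2 cells transfected with multiplexed cis-regulated reporter constructs. Gain or loss of signal fitted bidirectionally against DMSO baseline.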

[5] = ATG_PBREM_CIS: Attagene CIS-FACTORIAL HepG2 Assay for human Phenobarbital-responsive Enhancer Module (PBREM) (AID 2282955); conditions: HepG2 PBREM cis-reporter, Attagene multiplexed transcription; actives raise or lower the signal
How it was run: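 Readout: reporter mRNA, fluorescent RT-PCR fragments separated by capillary electrophoresis. System: HepG2 transiently transfected with cis-regulated reporter units. Exposure: 24 h. Analysis: bidirectional, DMSO baseline.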

[6] = target: Paired box protein Pax-6 (Homo sapiens) (UniProt P26367); assay: ATG_Pax6_CIS: Attagene CIS-FACTORIAL HepG2 Assay for human Paired Box 6 (PAX6) (AID 2282956); conditions: HepG2 CIS-FACTORIAL PAX6 reporter transcription, RNA readout; actives raise or lower the signal
How it was run: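 Fluorescent RT-PCR products separated by capillary electrophoresis report PAX6-linked promoter mRNA in HepG2 cells 24 h post-dose. Curves fitted bidirectionally, DMSO as negative control.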

[7] = ATG_PXRE_CIS: Attagene CIS-FACTORIAL HepG2 Assay for human Pregnane X Receptor Element (PXRE) (AID 2282957); conditions: HepG2 Attagene CIS-FACTORIAL PXRE reporter, mRNA; actives raise or lower the signal
How it was run: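 Reporter transcripts under endogenous PXR-responsive cis-regulation quantified from total RNA of transfected HepG2 cells 24 h post-dosing, via RT-PCR with fluorescent primer extension and capillary electrophoresis. Gain or loss of signal fitted against DMSO baseline.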

[8] = ATG_RORE_CIS: Attagene CIS-FACTORIAL HepG2 Assay for human RAR-related Orphan Receptor Element (RORE) (AID 2282959); conditions: HepG2 Attagene cis-factorial RORE reporter, mRNA; actives raise or lower the signal
How it was run: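 Measured here: transcript induction of a cis-regulated reporter in HepG2 cells transiently transfected via FuGene 6. After 24 h, RNA was processed by RT-PCR and fluorescent capillary electrophoresis; DMSO defined baseline activity.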

[9] = ATG_Sox_CIS: Attagene CIS-FACTORIAL HepG2 Assay for human SRY-box transcription factor (SOX) (AID 2282960); conditions: HepG2 Attagene cis-factorial SOX reporter, mRNA; actives raise or lower the signal
How it was run: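 Using transiently transfected HepG2 cells, reporter transcription driven by cis elements was assessed 24 h after dosing. Signal was fluorescence of capillary-separated RT-PCR products, with DMSO defining baseline activity.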

[10] = target: Transcription factor Sp1 (Homo sapiens) (UniProt P08047); assay: ATG_Sp1_CIS: Attagene CIS-FACTORIAL HepG2 Assay for human Specificity Protein 1 (Sp1) (AID 2282961); conditions: HepG2 Sp1 cis-reporter transcription, actives raise or lower the signal
How it was run: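 After transient transfection of HepG2 cells with cis-promoter reporter units and 24 h chemical treatment, reporter transcripts were quantified by RT-PCR and capillary electrophoresis fluorescence. Gain- and loss-of-signal fitted against DMSO.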

[11] = ATG_SREBP_CIS: Attagene CIS-FACTORIAL HepG2 Assay for human Sterol Regulatory Element Binding (SREBP) (AID 2282962); conditions: HepG2 Attagene cis-factorial SREBP reporter, mRNA; actives raise or lower the signal
How it was run: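 Endogenous factor activity is measured in HepG2 through multiplexed reporter units under cis-element control. Following a 24 h incubation, reporter transcripts are reverse-transcribed, PCR-amplified and sized by capillary electrophoresis; activity is fitted in both directions relative to DMSO.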

[12] = target: Signal transducer and activator of transcription 3 (Homo sapiens) (UniProt P40763); assay: ATG_STAT3_CIS: Attagene CIS-FACTORIAL HepG2 Assay for human Signal Transducer and Activator of Transcription 3 (STAT3) (AID 2282963); conditions: HepG2, Attagene cis-factorial STAT3 reporter transcription; actives raise or lower the signal
How it was run: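 Readout: fluorescent reporter mRNA fragments resolved by capillary electrophoresis. Setup: HepG2 transfected with MRTUs reporting endogenous transcription-factor activity, dosed 24 h. Gain or loss of signal fitted bidirectionally against DMSO control.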

[13] = ATG_TA_CIS: Attagene CIS-FACTORIAL HepG2 Assay for human TA Basal Promoter (AID 2282964); conditions: HepG2 Attagene CIS-factorial TA basal promoter reporter; actives raise or lower the signal
How it was run: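 Transfected HepG2, 24 h compound exposure; RNA → RT-PCR → FAM primer extension → HpaI cut → CE fluorescence. Gain/loss-of-signal fitted against DMSO negative control. Background-control readout.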

[14] = ATG_TCF_b_cat_CIS: Attagene CIS-FACTORIAL HepG2 Assay for human T-Cell-Factor with beta-catenin (TCF/b-cat) (AID 2282965); conditions: HepG2 TCF/beta-catenin cis-reporter transcription, actives raise or lower the signal
How it was run: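 HepG2 cells transiently transfected with cis-promoter-driven multiplexed reporter units; reporter mRNA measured 24 h after dosing by RT-PCR, FAM labelling, HpaI digestion and capillary electrophoresis. Bidirectional fitting relative to DMSO baseline.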

[15] = ATG_TAL_CIS: Attagene CIS-FACTORIAL HepG2 Assay for human TAL Basal Promoter (AID 2282966); conditions: HepG2 Attagene cis-factorial TAL promoter reporter; actives raise or lower the signal;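 note: background control endpoint measuring basal TAL promoter reporter mRNA not a specific factor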
How it was run: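 Background-control endpoint: basal TAL promoter reporter transcripts in transiently transfected HepG2, measured 24 h after dosing. Read-out by RT-PCR with fluorescent primer extension and capillary electrophoresis; gain or loss of signal fitted relative to DMSO.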

[16] = ATG_TGFb_CIS: Attagene CIS-FACTORIAL HepG2 Assay for human Transforming Growth Factor (TGF) (AID 2282967); conditions: HepG2 Attagene CIS TGFb reporter, mRNA transcription; actives raise or lower the signal
How it was run: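 Readout: fluorescently labeled reporter cDNA fragments resolved by capillary electrophoresis after RT-PCR. Transfected HepG2 cells dosed for 24 h; endogenous TF activity at TGFB1-linked cis element; gain or loss fitted relative to DMSO.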

[17] = ATG_VDRE_CIS: Attagene CIS-FACTORIAL HepG2 Assay for human Vitamin D Receptor Element (VDRE) (AID 2282968); conditions: HepG2 VDRE cis-reporter transcription, actives raise or lower the signal
How it was run: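 Transient MRTU transfection of HepG2, 24 h compound exposure. Readout: reporter transcripts via RT-PCR and capillary electrophoresis, fluorescence. Bidirectional fit vs DMSO.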

[18] = target: Nuclear receptor subfamily 1 group I member 3 (Homo sapiens) (UniProt Q14994); assay: ATG_CAR_TRANS: Attagene TRANS-FACTORIAL HepG2 Assay for human Constitutive Androstane Receptor (CAR) (AID 2282969; active = hit-call score of the fitted dose curve at least 0.9, where 1 is the maximum;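 note: activators raise reporter mRNA above DMSO so AC50 marks induction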); conditions: HepG2 Attagene TRANS-FACTORIAL CAR reporter
How it was run: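 Transiently transfected HepG2, multiplex TRANS reporters (CAR-Gal4 chimera driving GAL4-UAS reporter). 24 h dosing. Readout: reporter transcript by RT-PCR + capillary electrophoresis, fluorescence intensity; positive direction vs DMSO.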

[19] = target: Estrogen receptor (Homo sapiens) (UniProt P03372); assay: ATG_ERa_TRANS: Attagene TRANS-FACTORIAL HepG2 Assay for human Estrogen Receptor alpha (ERa) (AID 2282970; active = hit-call score of the fitted dose curve at least 0.9, where 1 is the maximum); conditions: HepG2 Attagene TRANS ERa GAL4 reporter, mRNA
How it was run: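 Reporter transcripts were measured 24 h after dosing by RT-PCR with fluorescent primer extension and capillary electrophoresis. The system is transiently transfected HepG2 expressing exogenous NR-Gal4 chimeras driving GAL4-UAS reporters; DMSO is the baseline.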

[20] = ATG_PPRE_CIS: Attagene CIS-FACTORIAL HepG2 Assay for human Peroxisome Proliferator-activated Response Element (PPRE) (AID 2282958); conditions: HepG2 PPRE cis-element reporter, Attagene transcription factor profiling; actives raise or lower the signal
How it was run: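 After human HepG2 hepatoma cells were transiently transfected with cis-promoter reporter constructs, they were exposed to test chemicals for 24 hours. Reporter RNA was then reverse-transcribed, PCR-amplified, FAM-labeled, HpaI-digested and quantified by capillary electrophoresis.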

Measured: AC50

Hypoxia-inducible factor 1-alpha (Homo sapiens), sequence (Q16665 whole entry, looked up): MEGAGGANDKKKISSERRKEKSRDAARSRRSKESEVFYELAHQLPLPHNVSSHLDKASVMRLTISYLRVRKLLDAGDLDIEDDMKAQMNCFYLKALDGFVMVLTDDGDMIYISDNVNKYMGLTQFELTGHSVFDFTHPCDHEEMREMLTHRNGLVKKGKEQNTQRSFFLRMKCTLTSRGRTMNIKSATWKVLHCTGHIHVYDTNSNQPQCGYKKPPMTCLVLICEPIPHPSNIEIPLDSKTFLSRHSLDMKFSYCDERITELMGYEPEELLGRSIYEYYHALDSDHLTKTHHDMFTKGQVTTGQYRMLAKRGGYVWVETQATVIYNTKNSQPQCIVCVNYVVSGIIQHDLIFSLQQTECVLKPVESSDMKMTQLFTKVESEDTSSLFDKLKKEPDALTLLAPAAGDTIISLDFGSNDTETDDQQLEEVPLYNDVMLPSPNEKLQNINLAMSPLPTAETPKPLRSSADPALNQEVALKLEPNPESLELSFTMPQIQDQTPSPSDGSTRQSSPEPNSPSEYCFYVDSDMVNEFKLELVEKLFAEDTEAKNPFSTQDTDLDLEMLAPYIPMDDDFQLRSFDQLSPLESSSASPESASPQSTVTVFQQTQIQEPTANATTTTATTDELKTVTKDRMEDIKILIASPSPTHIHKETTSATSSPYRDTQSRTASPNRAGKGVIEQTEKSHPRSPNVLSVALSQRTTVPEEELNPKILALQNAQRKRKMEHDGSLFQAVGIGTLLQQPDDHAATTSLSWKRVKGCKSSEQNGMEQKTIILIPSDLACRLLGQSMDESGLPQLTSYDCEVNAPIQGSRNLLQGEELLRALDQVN
Nuclear receptor subfamily 1 group I member 3 (Homo sapiens), sequence (Q14994 whole entry, looked up, the tested form may be a part): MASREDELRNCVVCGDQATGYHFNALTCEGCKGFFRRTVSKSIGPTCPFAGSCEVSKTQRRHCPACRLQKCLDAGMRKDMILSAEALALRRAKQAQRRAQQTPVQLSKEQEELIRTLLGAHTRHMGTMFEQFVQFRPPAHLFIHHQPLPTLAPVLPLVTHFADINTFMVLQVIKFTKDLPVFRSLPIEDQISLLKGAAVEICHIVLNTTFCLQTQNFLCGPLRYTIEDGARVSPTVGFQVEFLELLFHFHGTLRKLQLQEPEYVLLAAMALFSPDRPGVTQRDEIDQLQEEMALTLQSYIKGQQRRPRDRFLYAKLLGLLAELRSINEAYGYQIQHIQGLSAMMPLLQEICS
Hepatocyte nuclear factor 6 (Homo sapiens), sequence (Q9UBC0 whole entry, looked up): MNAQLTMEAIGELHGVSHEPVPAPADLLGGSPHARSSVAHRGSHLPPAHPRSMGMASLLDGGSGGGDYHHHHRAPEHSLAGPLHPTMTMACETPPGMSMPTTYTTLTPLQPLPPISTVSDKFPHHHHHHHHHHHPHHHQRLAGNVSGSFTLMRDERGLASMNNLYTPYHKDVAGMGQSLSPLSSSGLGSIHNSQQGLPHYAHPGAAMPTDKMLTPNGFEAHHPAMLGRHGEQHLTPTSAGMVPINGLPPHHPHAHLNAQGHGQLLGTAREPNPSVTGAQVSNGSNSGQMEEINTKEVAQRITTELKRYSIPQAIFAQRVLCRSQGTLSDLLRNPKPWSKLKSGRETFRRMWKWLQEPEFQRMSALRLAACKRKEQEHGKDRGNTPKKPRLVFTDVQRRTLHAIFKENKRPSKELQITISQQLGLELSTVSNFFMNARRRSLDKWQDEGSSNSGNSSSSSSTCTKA
Signal transducer and activator of transcription 3 (Homo sapiens), sequence (P40763 whole entry, looked up, the tested form may be a part): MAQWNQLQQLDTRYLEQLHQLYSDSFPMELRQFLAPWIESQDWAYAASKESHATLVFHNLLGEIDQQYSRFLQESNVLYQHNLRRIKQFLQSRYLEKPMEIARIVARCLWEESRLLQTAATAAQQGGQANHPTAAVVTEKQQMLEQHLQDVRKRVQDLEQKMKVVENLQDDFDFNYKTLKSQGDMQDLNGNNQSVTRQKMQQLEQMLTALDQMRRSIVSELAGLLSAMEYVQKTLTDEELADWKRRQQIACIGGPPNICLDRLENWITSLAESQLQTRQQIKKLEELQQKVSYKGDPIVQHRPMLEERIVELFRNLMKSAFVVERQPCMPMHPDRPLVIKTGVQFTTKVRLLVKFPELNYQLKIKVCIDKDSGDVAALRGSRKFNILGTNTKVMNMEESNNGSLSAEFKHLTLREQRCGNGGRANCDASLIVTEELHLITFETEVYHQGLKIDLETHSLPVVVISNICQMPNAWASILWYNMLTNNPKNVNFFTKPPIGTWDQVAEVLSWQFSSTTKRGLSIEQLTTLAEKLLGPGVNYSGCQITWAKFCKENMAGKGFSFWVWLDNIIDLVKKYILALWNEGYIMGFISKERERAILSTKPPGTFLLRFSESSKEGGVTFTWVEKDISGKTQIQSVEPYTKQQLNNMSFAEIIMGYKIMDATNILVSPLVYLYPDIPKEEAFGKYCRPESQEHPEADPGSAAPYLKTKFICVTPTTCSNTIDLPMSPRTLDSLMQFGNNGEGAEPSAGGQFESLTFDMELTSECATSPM
Heat shock factor protein 1 (Homo sapiens), sequence (Q00613 whole entry, looked up, the tested form may be a part): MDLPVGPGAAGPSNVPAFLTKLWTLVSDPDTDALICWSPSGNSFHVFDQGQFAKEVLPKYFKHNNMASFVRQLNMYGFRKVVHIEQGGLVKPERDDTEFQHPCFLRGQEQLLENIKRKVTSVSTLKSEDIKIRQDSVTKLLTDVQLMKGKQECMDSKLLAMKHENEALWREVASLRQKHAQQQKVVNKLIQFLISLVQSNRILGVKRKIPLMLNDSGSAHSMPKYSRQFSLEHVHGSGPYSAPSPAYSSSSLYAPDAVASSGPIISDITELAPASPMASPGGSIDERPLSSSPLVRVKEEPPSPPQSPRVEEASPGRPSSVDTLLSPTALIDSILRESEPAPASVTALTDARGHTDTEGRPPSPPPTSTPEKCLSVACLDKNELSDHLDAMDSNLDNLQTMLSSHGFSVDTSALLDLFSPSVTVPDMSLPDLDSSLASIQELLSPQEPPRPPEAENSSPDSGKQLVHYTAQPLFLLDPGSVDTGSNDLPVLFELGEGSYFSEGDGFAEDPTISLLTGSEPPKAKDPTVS
Estrogen receptor (Homo sapiens), sequence (P03372 whole entry, looked up, the tested form may be a part): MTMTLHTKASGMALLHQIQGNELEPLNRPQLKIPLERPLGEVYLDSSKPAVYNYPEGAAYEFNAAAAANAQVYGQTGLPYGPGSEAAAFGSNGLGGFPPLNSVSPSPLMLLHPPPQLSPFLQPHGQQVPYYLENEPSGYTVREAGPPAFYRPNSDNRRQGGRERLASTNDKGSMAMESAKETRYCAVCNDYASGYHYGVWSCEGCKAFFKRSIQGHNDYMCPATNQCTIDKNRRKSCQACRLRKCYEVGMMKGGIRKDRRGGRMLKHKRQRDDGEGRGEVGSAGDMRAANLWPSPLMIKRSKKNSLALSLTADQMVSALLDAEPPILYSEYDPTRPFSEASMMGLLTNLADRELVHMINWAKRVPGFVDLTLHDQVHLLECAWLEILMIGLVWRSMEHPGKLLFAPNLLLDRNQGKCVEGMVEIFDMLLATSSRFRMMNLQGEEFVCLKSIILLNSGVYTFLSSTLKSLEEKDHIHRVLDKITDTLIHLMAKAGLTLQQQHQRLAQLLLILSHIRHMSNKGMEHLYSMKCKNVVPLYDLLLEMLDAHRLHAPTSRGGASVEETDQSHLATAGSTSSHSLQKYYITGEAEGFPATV
Transcription factor Sp1 (Homo sapiens), sequence (P08047 whole entry, looked up): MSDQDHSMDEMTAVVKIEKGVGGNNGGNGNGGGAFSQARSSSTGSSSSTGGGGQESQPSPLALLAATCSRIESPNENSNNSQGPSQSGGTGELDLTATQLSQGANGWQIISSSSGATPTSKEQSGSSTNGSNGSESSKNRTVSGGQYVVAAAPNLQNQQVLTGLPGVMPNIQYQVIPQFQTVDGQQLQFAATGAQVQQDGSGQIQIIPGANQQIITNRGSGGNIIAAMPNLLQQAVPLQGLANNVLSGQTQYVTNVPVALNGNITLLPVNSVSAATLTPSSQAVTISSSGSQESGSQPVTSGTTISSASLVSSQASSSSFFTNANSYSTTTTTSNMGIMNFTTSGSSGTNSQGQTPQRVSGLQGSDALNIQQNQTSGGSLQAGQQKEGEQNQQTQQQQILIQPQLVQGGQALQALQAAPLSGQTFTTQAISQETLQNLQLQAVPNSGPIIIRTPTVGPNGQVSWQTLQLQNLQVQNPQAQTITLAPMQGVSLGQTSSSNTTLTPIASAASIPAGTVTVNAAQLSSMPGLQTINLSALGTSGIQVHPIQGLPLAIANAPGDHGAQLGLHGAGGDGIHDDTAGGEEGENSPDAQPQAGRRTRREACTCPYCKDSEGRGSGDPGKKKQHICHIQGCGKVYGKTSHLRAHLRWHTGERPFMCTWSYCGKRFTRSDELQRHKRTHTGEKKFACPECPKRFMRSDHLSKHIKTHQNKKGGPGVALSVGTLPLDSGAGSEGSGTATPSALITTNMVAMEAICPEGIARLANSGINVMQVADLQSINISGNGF
Paired box protein Pax-6 (Homo sapiens), sequence (P26367 whole entry, looked up): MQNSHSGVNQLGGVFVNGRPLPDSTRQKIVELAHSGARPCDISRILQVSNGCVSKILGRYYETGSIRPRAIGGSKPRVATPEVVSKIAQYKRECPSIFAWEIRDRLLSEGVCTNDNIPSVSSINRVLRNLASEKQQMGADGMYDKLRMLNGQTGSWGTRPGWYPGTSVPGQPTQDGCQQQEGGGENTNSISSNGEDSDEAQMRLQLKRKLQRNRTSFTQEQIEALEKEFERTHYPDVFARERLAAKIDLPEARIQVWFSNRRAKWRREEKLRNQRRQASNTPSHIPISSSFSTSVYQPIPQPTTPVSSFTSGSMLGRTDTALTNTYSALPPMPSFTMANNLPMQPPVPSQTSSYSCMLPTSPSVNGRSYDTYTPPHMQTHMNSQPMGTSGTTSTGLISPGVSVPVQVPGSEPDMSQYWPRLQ

O=S1OC[C@@H]2[C@H](CO1)[C@]1(Cl)C(Cl)=C(Cl)[C@@]2(Cl)C1(Cl)Cl (stereo not given in full)
active: [4] 66.4 µM | [5] 26.4 µM | [7] 2.34 µM | [17] 6.07 µM | [19] 3.77 µM
not listed: [20]
inactive: all other assays above

CC(C)CC(C)(c1ccc(O)cc1)c1ccc(O)cc1
active: [3] 17 µM | [4] 16.6 µM | [7] 2.92 µM | [20] 15.3 µM | [14] 11.1 µM | [17] 5.37 µM
not listed: [6] | [13] | [18] | [19]
inactive: all other assays above

N#Cc1ccccc1N
active: [7] 39.4 µM
not listed: [6] | [13]
inactive: all other assays above

CNC(=O)CSP(=O)(OC)OC
not listed: [6] | [8] | [17] | [18] | [19]
inactive: all other assays above

CCCCC(CC)COC(=O)Cl (stereo not given)
not listed: [8] | [12] | [17] | [18] | [20]
inactive: all other assays above

CCOC(=O)C(SP(=S)(OC)OC)c1ccccc1 (stereo not given)
active: [4] 37.3 µM | [7] 1.77 µM
not listed: [17] | [18] | [19] | [20]
inactive: all other assays above

CCCCN(CCCC)C(=S)[S-].CCCCN(CCCC)C(=S)[S-].[Ni+2]
active: [7] 7.2 µM
not listed: [5] | [12] | [18] | [20]
inactive: all other assays above

OC(Cc1ccccc1Cl)(Cn1[nH]cnc1=S)C1(Cl)CC1 (stereo not given)
active: [3] 140 µM | [5] 21.7 µM | [7] 4.27 µM | [9] 145 µM | [17] 18 µM
not listed: [4] | [19]
inactive: all other assays above

Nc1ccc(-c2ccccc2)cc1
active: [4] 56.8 µM | [7] 30.1 µM | [19] 14.8 µM
not listed: [6] | [12] | [20]
inactive: all other assays above
